Source: PubChem BioAssay
Jurkat NFkB inh: inhibitors of induced NF-kB luciferase reporter, primary screen, TCR NF-kB activation inhibitor project, cell-based, luminescence, uHTS. Jurkat, PMA/ionomycin-induced NF-kB luciferase reporter. inhibition, % at 4 µM. actives 0.53% (n = 330,000); in the data active = inhibition above about 50%
Gli-Sufu block: Gli-Sufu pathway antagonists, primary screen, luciferase luminescence, Sufu-KO-LIGHT cells, uHTS. Sufu-KO-LIGHT fibroblasts, Gli luciferase reporter luminescence. inhibition, % at 5 µM. actives 0.74% (n = 340,000). AID 588413, 2011;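 active = inhibition above about 55%, limit read from the data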
Beta cell apopt: inhibitors of cytokine-induced beta cell apoptosis, primary screen, luminescence; actives 0.8% (n = 300,000); INS-1E cytokine-induced death, ATP luminescence, 48 h; percent of positive-control rescue, neutral wells zero; protection from apoptosis, % (test concentration not listed);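 active = Every replicate reaches about 75%, or at least half do and their mean reaches it too, limit read from the data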;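 note: higher means more ATP so stronger rescue from cytokine killing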
697 NFkB inh: inhibitors of PMA/ionomycin-induced NF-kB reporter, 697 cells, primary screen, B-cell NF-kB inhibitor project, cell-based, luminescence, uHTS; 697 B-cell NF-kB luciferase reporter, 16 h; inhibition, % at 4 µM; actives 0.33% (n = 330,000); AID 435022, 2010; in the data active = inhibition above about 35%
Jurkat NFkB conf: PMA/ionomycin-induced NF-kB reporter inhibitors, Jurkat retest, confirmation, T-cell NF-kB inhibitor project, cell-based, luminescence, single concentration; AID 435020, 2010; actives 27% (n = 2,700); Jurkat NF-kB luciferase, 16 h; inhibition, % at 4 µM; shares compounds with Jurkat NFkB inh;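 active = inhibition reaching about 45% at 4 µM in either replicate, limit read from the data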
697 NFkB conf: PMA/ionomycin-induced NF-kB reporter inhibitors, 697 retest, confirmation, B-cell NF-kB inhibitor project, cell-based, luminescence, single concentration; shares compounds with 697 NFkB inh; 697 B-cell NF-kB luciferase, 16 h; AID 449746, 2010; actives 35% (n = 2,000); inhibition, % at 4 µM; in the data active = inhibition mostly above about 28%, no sharp cut-off; inactive = mostly below about 22%
Large screens that a line does not name were inactive (follow-up assays come after a bar, where shown). Rows were chosen to be rich in hits. Some 1.8% of all compounds tested hit in one or more screens of this group.

COc1ccccc1/C=N/NC(=O)c1cccc(OC(F)(F)C(F)F)c1	none
Cc1ccccc1NC(=O)Cn1nc(C(=O)O)c2ccccc2c1=O	none
COc1ccc(C(=O)Nc2ccccc2C(=O)N/N=C/c2cccc3ccccc23)cc1	none | 697 NFkB conf inactive
O=[N+]([O-])c1ccccc1N/N=C/c1cccc(O)c1O	none | 697 NFkB conf inactive
O=C(N/N=C\c1cccc(F)c1)c1ccc(Cn2cc(Br)c([N+](=O)[O-])n2)o1	none
CC(OC(=O)C1CCCC1)C(=O)Nc1ccc(S(N)(=O)=O)cc1 (stereo not drawn)	none
O=C(NC(=S)Nc1ccc(Cl)cn1)c1cccs1	none | Jurkat NFkB conf inactive | 697 NFkB conf inactive
O=C1c2ccccc2C(=O)C1c1ccc2ccccc2n1	none | 697 NFkB conf inactive
O=C(NN=C1CCCC1)c1[nH]c2ccc(Br)cc2c1-c1ccccc1	none (no result: Beta cell apopt)
COc1ccc(/C=C/c2cc(-c3ccc(C)cc3)o[n+]2C)cc1	Jurkat NFkB inh 60.7, Gli-Sufu block 87.4, Beta cell apopt 115.6, 697 NFkB inh 92.8 | Jurkat NFkB conf 51.5 | 697 NFkB conf 41.2
S=C(NCc1ccccn1)Nc1cccc(Cl)c1	none
COC(=O)c1nn(-c2ccc3c(c2)OCO3)cc1O	none
Clc1ccc(-c2cnn3c(-c4ccncc4)ccnc23)cc1	none | Jurkat NFkB conf inactive | 697 NFkB conf inactive
CSCCOC(=O)c1[nH]c2c(c1C)C(=O)CC(c1ccco1)C2 (stereo not drawn)	Jurkat NFkB inh 58.5 | Jurkat NFkB conf inactive
CC(C)(C)Nc1nc(Cl)nc(Nc2ccccc2)n1	none
CCOC(=O)c1sc2nc(-c3ccccc3)ccc2c1N	none | Jurkat NFkB conf inactive | 697 NFkB conf inactive
CC(C)(C)C(=O)Nc1sc(-c2ccccc2)cc1C(=O)O	none | 697 NFkB conf inactive
CC(C)(C)C(=O)Nc1ccc(C(=O)OC2CCCCC2)cc1	none | Jurkat NFkB conf inactive | 697 NFkB conf inactive
Cc1oc(-c2cccc(Cl)c2)nc1CSc1nc2c(c(=O)[nH]1)CCC2	none
COC(=O)CSc1nnc(-c2ccccc2O)n1-c1ccc(C)cc1	none
Cc1cc(/C=C(/C#N)C(=O)Nc2ccccc2)c(C)n1-c1cccnc1	none
Cc1ccsc1/C=N/N=C/c1sccc1C	none | Jurkat NFkB conf inactive | 697 NFkB conf inactive
COc1ccc(-c2ncncc2-c2csc(C)n2)c(O)c1OC	none
COc1ccc(C(=O)Nc2ccccc2C(=O)Nc2ccccc2C(=O)O)cc1	none
Cc1ccc(C(=O)Nc2cccc(C(F)(F)F)c2)cc1NC(=O)c1ccno1	Jurkat NFkB inh 50.8, 697 NFkB inh 60.4 | Jurkat NFkB conf 87.0 | 697 NFkB conf 61.0
CCC(C)n1c(C)nc2c(c1=O)c1nc3ccccc3nc1n2CCC1=CCCCC1 (stereo not drawn)	none
N#CC(c1cccc(Cl)c1)c1ccc2c(C(F)(F)F)cc(C(F)(F)F)nc2n1 (stereo not drawn)	Jurkat NFkB inh 58.2, Gli-Sufu block 88.4, Beta cell apopt 114.1, 697 NFkB inh 66.2 | Jurkat NFkB conf 59.0 | 697 NFkB conf 33.2
COc1ccc(C(=O)Nc2ccc3ccccc3c2)cc1	none | Jurkat NFkB conf inactive | 697 NFkB conf inactive
Brc1ccc(-c2ccccc2)cc1	none
CC(C)(C)C(=O)CSc1ncnc2c1cnn2-c1ccccc1	none | Jurkat NFkB conf inactive | 697 NFkB conf inactive
COc1ccc(C(=O)Nc2ccc(-c3ccc(C)o3)cc2)cc1S(=O)(=O)N1CCOCC1	Jurkat NFkB inh 58.6 | Jurkat NFkB conf inactive
Cc1c(NC(=O)CSc2nnc3c4ccccc4n(CCc4ccccc4)c3n2)c(=O)n(-c2ccccc2)n1C	none | 697 NFkB conf inactive
COc1cccc(C(=O)Nc2ccc(N3CCN(C(=O)c4cccs4)CC3)cc2)c1	Jurkat NFkB inh 51.9 | Jurkat NFkB conf inactive
Cn1cccc1C(=O)OCc1csc(-c2ccccc2)n1	none (no result: Beta cell apopt) | 697 NFkB conf inactive
COc1cc2c(c(OC)c1OC)-c1ccc(OC)c(=O)cc1[C@@H](NC(C)=O)CC2	Jurkat NFkB inh 71.0 | Jurkat NFkB conf 68.9 | 697 NFkB conf inactive
c1cc(-c2cc3cc(N4CCOCC4)ccc3o2)cs1	none | Jurkat NFkB conf inactive | 697 NFkB conf inactive
CCOC(=O)C1=CNS(=O)(=O)NC1c1ccc(C(F)(F)F)cc1 (stereo not drawn)	none (no result: Jurkat NFkB inh, Beta cell apopt)
O=C(Cn1cnc2cc([N+](=O)[O-])ccc2c1=O)N1CCN(S(=O)(=O)c2ccccc2)CC1	none
COC(=O)C(Cc1c[nH]c2ccccc12)NC(=O)C(=O)c1c[nH]c2ccccc12 (stereo not drawn)	none (no result: Beta cell apopt)
CCOc1ccccc1N1CC(C(=O)NNC(=O)c2ccc(F)cc2)CC1=O (stereo not drawn)	none
CCOC(=O)N1CCN(C(=O)COC(=O)c2ccc(O)cc2O)CC1	none
O=C(Nc1ccc2[nH]c(=S)sc2c1)Nc1ccccc1F	none | 697 NFkB conf inactive
CN=C1NN=C(c2cc(C)n(-c3c(C)n(C)n(-c4ccccc4)c3=O)c2C)CS1	none
Cc1ccc2nc(NNC(=O)c3ccc4c(c3)OCCO4)sc2c1	none (no result: Beta cell apopt)
COCCOC(=O)c1[nH]c2c(c1C)C(=O)CC(c1ccc(N(C)C)cc1)C2 (stereo not drawn)	none
CCOc1cc(Br)c(CC(=O)O)cc1OCC	none
C/C(=N\NC1=NCCN1)c1ccccc1	none
Clc1ccc(-c2csc(NNC3=NCCCCC3)n2)cc1	none
O=C1c2ccccc2C(=O)N1c1cccnc1	Jurkat NFkB inh 53.0, 697 NFkB inh 45.4 | Jurkat NFkB conf inactive | 697 NFkB conf inactive
COc1ccc(-c2ccc3ccccc3n2)cc1OC	none
C=C1C(=O)O[C@@H]2C[C@@H](C)[C@@H]3C=CC(=O)[C@@]3(C)[C@@H](OC(C)=O)[C@H]12	Jurkat NFkB inh 95.7, Gli-Sufu block 95.8, Beta cell apopt 136.0, 697 NFkB inh 100.4 | Jurkat NFkB conf 98.3 | 697 NFkB conf 100.2
